In PubChem BioAssay AID1159580 (chemical genetic matrix, 2015):
The whole screen tested about 5,500 compounds, of which about 2,000 (36%) were called active. About 18% were inconclusive and are not listed. No stated cut-off is given here; in the data, active means normalized growth mostly below about 0.91 (no sharp cut-off); inconclusive means no clear call, values can overlap the other calls; inactive means mostly above about 0.92. The list shows a part of the results.

Test: chemical genetic growth profiling, strain panel (AID 1159580);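 further: tested at 20 µM; growth read once vehicle control cultures reached saturation at 30 °C; 1 = growth at the plate median or of vehicle wells; lower values mean less growth of the strain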
Details: growth OD

Measured: normalized growth

O=C(CSCc1cccc2ccccc12)NNC(=S)Nc1ccccc1Cl
active: S. cerevisiae deletion strains, locus YEL061C, strain CIN8, active compounds read low 0.813 | S. cerevisiae deletion strains, locus YKL190W, strain CNB1, active compounds read low 0.844 | S. cerevisiae deletion strains, locus YLR039C, strain RIC1, active compounds read low 0.588 | S. cerevisiae deletion strains, locus YLR085C, strain ARP6, active compounds read low 0.679 | S. cerevisiae deletion strains, locus YLR262C, strain YPT6, active compounds read low 0.623 | S. cerevisiae deletion strains, locus YML094W, strain GIM5, active compounds read low 0.857 | S. cerevisiae deletion strains, locus YNL298W, strain CLA4 (second series), active compounds read low 0.564 | S. cerevisiae deletion strains, locus YNR030W, strain Alg12, active compounds read low 0.63 | S. cerevisiae deletion strains, locus YOL006C, strain TOP1, active compounds read low 0.365 | S. cerevisiae deletion strains, locus YPL241C, strain CIN2, active compounds read low 0.648 | S. cerevisiae strains, strain wild type, active compounds read low 0.765
inactive: S. cerevisiae deletion strains, locus YAL013W, strain DEP1, active compounds read low 0.969 | S. cerevisiae deletion strains, locus YBR229C, strain ROT2, active compounds read low 0.991 | S. cerevisiae deletion strains, locus YCL061C, strain MRC1, active compounds read low 0.971 | S. cerevisiae deletion strains, locus YDL101C, strain DUN1, active compounds read low 0.987 | S. cerevisiae deletion strains, locus YDR150W, strain NUM1, active compounds read low 0.933 | S. cerevisiae deletion strains, locus YGR078C, strain PAC10, active compounds read low 0.984 | S. cerevisiae deletion strains, locus YHR030C, strain SLT2, active compounds read low 0.728 | S. cerevisiae deletion strains, locus YHR087W, strain rtc3, active compounds read low 1.02 | S. cerevisiae deletion strains, locus YJR043C, strain POL32, active compounds read low 0.986 | S. cerevisiae deletion strains, locus YJR075W, strain HOC1, active compounds read low 0.984 | S. cerevisiae deletion strains, locus YLR058C, strain SHM2 (second series), active compounds read low 0.978 | S. cerevisiae deletion strains, locus YMR219W, strain ESC1, active compounds read low 0.988 | S. cerevisiae deletion strains, locus YMR263W, strain SAP30, active compounds read low 0.955 | S. cerevisiae deletion strains, locus YNL153C, strain GIM3, active compounds read low 0.958 | S. cerevisiae deletion strains, locus YNL322C, strain KRE1, active compounds read low 0.996 | S. cerevisiae deletion strains, locus YPL055C, strain LGE1, active compounds read low 0.903 | S. cerevisiae deletion strains, locus YPR135W, strain CTF4, active compounds read low 0.793
